Source: PubChem BioAssay (Tox21)
Inconclusive results are not listed. Entries that show only a call come without a potency. Calls of active or inactive are those of the source. Unless noted, the call rests on the fitted dose curve.

Tests used:
[1] = Nuclear factor erythroid 2-related factor 2/antioxidant responsive element (Nrf2/ARE) small molecule agonists: qHTS cell viability counter screen in human keratinocytes (AID 1919968; active means well fitted curve in the direction sought with a large enough effect in the repeat runs; an effect the other way counts as inactive or inconclusive; further: nearly all actives have a fitted effect of over 55% in size; further: potency means the concentration at half of the fitted maximal effect)
Summary of the method: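 After a 5 h attachment period, ARE-reporter keratinocytes were dosed with compounds in DMSO and then cultured 23 h at 37 C. Cell viability came from CellTiter-Fluor signal read after a further 1 h.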

[2] = target: Gonadotropin-releasing hormone receptor (Homo sapiens) (UniProt P30968); experiment: Human gonadotropin-releasing hormone receptor (GnRHR) small molecule agonists, calcium flux assay in GnRHR-HEK293 cells (AID 1920063); further: nearly all actives have a fitted effect of over 35% in size
Chain of Gonadotropin-releasing hormone receptor (Homo sapiens) (P30968 whole entry, looked up): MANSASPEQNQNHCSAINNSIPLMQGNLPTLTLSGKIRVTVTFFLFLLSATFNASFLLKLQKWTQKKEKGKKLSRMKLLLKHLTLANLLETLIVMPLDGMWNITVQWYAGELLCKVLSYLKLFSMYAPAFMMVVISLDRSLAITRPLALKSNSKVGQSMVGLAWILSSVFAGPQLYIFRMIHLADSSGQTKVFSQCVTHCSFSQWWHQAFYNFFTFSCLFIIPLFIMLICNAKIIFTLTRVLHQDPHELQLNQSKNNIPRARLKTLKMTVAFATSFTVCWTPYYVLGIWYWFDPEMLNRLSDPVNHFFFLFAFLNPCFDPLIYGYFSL
Summary of the method: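 We seeded human GnRHR-expressing HEK293 cells for 18 hours, loaded them with calcium dye for an hour at 37 C, added test compounds, and recorded fluorescence intensity kinetically for three minutes.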

[3] = target: KiSS-1 receptor (Homo sapiens) (UniProt Q969F8); experiment: Human kisspeptin (KISS1R) small molecule agonists, calcium flux assay in KISS1R-HEK293 cells (AID 1920064; active means well fitted curve in the direction sought with a large enough effect in the repeat runs; an effect the other way counts as inactive or inconclusive)
Chain of KiSS-1 receptor (Homo sapiens) (Q969F8 whole entry, looked up): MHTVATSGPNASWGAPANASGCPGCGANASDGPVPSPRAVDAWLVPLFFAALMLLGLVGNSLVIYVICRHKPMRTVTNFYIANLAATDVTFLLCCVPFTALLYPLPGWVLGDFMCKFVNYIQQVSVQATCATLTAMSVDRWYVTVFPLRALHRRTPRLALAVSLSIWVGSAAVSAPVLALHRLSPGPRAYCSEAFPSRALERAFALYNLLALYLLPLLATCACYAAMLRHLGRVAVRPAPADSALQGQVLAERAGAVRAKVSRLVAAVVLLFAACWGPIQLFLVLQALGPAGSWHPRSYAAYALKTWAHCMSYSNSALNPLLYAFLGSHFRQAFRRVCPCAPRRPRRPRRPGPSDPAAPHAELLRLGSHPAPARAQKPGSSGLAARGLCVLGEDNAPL
Summary of the method: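 Kinetic calcium assay, 1 s sampling over 3 min at Ex/Em 480/540, in HEK293 cells engineered with human KISS1R; compounds delivered in DMSO after 1 h dye loading.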

[4] = p53 small molecule agonists, cell-based qHTS assay with human liver microsomes (AID 1963577);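 further: p53 response element beta-lactamase reporter cells with liver microsomes plus NADPH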
Summary of the method: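 16 h, 37 C exposure of p53RE-bla cells to compounds with human liver microsomes and NADPH (0.5 mg/mL final each); detection via LiveBLAzer mixture, 2 h dark at room temperature.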

[5] = p53 small molecule agonists, cell-based qHTS assay with rat liver microsomes (AID 1963578)
Summary of the method: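 With rat liver microsomes and NADPH present (0.5 mg/mL final each), p53RE-bla cells are treated with compound for 16 h at 37 C. LiveBLAzer detection mixture is then applied for 2 h at room temperature in the dark.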

[6] = p53 small molecule agonists, cell-based qHTS assay with rat liver microsomes: qHTS cell viability counter screen (AID 1963580); further: nearly all actives have a fitted effect of over 45% in size; further: potency means the concentration at half of the fitted maximal effect
Summary of the method: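 p53RE-bla HCT-116 cells were exposed 16 h at 37 C to compounds with rat liver microsomes (0.5 mg/mL) and NADPH (0.5 mg/mL). Viability was measured in the same wells as ATP content by CellTiter-Glo luminescence.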

[7] = p53 small molecule agonists, cell-based qHTS assay: qHTS cell viability counter screen (AID 1963581); further: nearly all actives have a fitted effect of over 45% in size
Summary of the method: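 Following 5 h attachment, HCT-116 p53RE-bla cells took up compound for 16 h at 37 C; the reporter was read with B/G FRET substrate (2 h RT), and viability then via CellTiter-Glo ATP luminescence.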

[8] = p53 small molecule agonists, cell-based qHTS assay (AID 1963582; active means well fitted activation curve with a large enough effect in the signal ratio in the repeat runs, not every such curve was filed as active; the % refers to the signal ratio)
Summary of the method: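 In this cell-based concentration-response screen, a p53 response element drives beta-lactamase; cells received DMSO-borne compounds after 5 h culture and were incubated a further 16 h before FRET substrate development.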

[9] = target: 5-hydroxytryptamine receptor 2A (Homo sapiens) (UniProt P28223); experiment: 5-hydroxytryptamine receptor 2A (HTR2A) small molecule agonists, cell-based qHTS assay (AID 1963587); further: nearly all actives have a fitted effect of over 30% in size
Chain of 5-hydroxytryptamine receptor 2A (Homo sapiens) (P28223 whole entry, looked up): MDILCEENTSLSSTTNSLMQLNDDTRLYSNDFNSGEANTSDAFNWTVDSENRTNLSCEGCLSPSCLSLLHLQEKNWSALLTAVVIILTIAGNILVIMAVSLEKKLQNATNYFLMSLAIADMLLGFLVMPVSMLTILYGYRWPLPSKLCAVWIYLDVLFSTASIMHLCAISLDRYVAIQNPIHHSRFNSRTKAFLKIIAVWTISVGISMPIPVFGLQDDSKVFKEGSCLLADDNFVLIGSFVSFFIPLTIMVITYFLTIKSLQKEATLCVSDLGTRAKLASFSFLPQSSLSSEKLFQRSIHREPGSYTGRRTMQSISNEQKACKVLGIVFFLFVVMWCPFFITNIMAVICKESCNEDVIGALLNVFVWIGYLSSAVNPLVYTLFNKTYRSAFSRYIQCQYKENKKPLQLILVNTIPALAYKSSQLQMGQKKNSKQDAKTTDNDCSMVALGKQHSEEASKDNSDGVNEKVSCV
Summary of the method: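 CHO cells stably expressing human HTR2A, plated 18 h, loaded with calcium dye 1 h at 37 C. Agonist mode: compounds added and intracellular calcium fluorescence recorded kinetically for 2 min at 1 sec intervals.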

[10] = target: Muscarinic acetylcholine receptor M1 (Homo sapiens) (UniProt P11229); experiment: Cholinergic receptor muscarinic 1 (CHRM1) small molecule antagonists, cell-based qHTS assay (AID 1963588); further: nearly all actives have a fitted effect of over 40% in size; further: potency means the concentration at half of the fitted maximal effect
Chain of Muscarinic acetylcholine receptor M1 (Homo sapiens) (P11229 whole entry, looked up): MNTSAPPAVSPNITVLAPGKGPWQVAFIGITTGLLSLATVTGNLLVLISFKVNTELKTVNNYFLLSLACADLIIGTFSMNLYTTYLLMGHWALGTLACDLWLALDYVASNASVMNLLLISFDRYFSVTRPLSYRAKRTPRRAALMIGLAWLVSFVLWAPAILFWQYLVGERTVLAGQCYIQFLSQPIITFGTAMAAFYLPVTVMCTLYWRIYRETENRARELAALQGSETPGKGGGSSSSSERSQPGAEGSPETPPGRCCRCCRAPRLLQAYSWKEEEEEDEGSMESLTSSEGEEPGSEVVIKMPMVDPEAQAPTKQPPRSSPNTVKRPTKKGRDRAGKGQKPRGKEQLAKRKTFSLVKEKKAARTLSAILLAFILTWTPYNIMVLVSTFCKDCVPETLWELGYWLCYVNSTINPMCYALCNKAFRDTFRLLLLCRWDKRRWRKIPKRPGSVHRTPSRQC
Summary of the method: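 CHRM1-CHO calcium-flux assay, antagonist mode. Cells were seeded 18 h, dye-loaded 1 h at 37 C and given compound for 5 min at RT, then acetylcholine was added at 50nM. FDSS fluorescence was read 3 min; 15 concentrations, three runs.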

[11] = target: Muscarinic acetylcholine receptor M1 (Homo sapiens) (UniProt P11229); experiment: Cholinergic receptor muscarinic 1 (CHRM1) small molecule agonists, cell-based qHTS assay (AID 1963589); further: nearly all actives have a fitted effect of over 35% in size
Summary of the method: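 Measures agonist-induced intracellular calcium rise. Stable human CHRM1 CHO line, 1 h dye load at 37 C, compounds from DMSO, kinetic fluorescence read.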

[12] = cAMP Responsive Elements (CRE) small molecule agonists, cell-based qHTS assay (AID 1963590)
Summary of the method: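 A CRE-responsive beta-lactamase reporter in HEK 293T cells was used. Treatment ran 3 h at 37 C; detection used LiveBLAzer B/G FRET substrate for 2 h at room temperature.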

[13] = cAMP Responsive Elements (CRE) small molecule antagonists, cell-based qHTS assay (AID 1963591; active means well fitted inhibition curve with a large enough effect in the signal ratio in the repeat runs, not every such curve was filed as active; the % refers to the signal ratio)
Summary of the method: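 HEK293T cells carrying a CRE-driven beta-lactamase reporter receive compound and NKH477 (0.25 uM final) for 3 h. Fluorescence from LiveBLAzer B/G FRET substrate is read after 2 h at room temperature.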

[14] = target: Beta-2 adrenergic receptor (Homo sapiens) (UniProt P07550); experiment: Adrenergic beta2 receptor (ADRB2) small molecule antagonists, cell-based qHTS assay (AID 1963592); further: series mostly up to about 92 µM; nearly all actives have a fitted effect of over 50% in size
Chain of Beta-2 adrenergic receptor (Homo sapiens) (P07550 whole entry, looked up): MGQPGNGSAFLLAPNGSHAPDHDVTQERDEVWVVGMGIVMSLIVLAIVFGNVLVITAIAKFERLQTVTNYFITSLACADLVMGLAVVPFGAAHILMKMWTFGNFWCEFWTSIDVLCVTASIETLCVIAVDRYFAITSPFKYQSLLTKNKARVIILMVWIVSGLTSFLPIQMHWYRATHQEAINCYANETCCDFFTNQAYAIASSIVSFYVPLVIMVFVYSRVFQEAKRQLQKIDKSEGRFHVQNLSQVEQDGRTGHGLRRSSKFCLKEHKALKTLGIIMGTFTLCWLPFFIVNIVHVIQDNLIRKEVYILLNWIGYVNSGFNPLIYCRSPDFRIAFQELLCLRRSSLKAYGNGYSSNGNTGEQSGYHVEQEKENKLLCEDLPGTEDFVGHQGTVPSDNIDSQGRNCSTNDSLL
Summary of the method: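 Cells (CHO, stable ADRB2 overexpression) incubated 18-20hr at 37C; compounds added from DMSO; agonist mix (1nM isoproterenol, 100uM IBMX, 25uM Ro-20-1724) added; 0.5hr RT; d2-cAMP and anti-cAMP-cryptate added; 1hr RT; 665/615 nm read.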

[15] = target: D(2) dopamine receptor (Homo sapiens) (UniProt P14416); experiment: Dopamine D2 receptor (DRD2) small molecule agonists, cell-based qHTS assay (AID 1963594); further: nearly all actives have a fitted effect of over 35% in size
Chain of D(2) dopamine receptor (Homo sapiens) (P14416 whole entry, looked up): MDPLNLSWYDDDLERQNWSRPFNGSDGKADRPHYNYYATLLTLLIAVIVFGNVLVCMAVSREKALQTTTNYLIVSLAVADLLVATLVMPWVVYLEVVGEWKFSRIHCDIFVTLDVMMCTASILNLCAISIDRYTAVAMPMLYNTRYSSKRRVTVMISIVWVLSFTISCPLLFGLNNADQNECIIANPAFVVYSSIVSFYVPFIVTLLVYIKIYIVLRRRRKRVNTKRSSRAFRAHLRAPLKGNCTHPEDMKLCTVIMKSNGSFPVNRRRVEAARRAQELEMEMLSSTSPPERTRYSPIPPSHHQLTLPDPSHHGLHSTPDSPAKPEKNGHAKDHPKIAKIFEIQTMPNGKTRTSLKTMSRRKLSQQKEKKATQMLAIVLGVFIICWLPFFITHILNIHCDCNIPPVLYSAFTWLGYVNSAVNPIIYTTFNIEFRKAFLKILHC
Summary of the method: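 HEK293 cells stably expressing human DRD2, pre-treated with PDE inhibitor Ro20-1724 (0.1 mM final) and compound 10 min at room temperature, then stimulated with NKH477 (200nM […]) for 30 min. cAMP read by HTRF (665/620 nm).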

[16] = target: D(2) dopamine receptor (Homo sapiens) (UniProt P14416); experiment: Dopamine D2 receptor (DRD2) small molecule antagonists, cell-based qHTS assay (AID 1963595; active means well fitted inhibition curve with a large enough effect in the signal ratio in the repeat runs, with a control signal flat; the % refers to the signal ratio; further: potency means the concentration at half of the fitted maximal effect)
Summary of the method: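 Antagonist mode in DRD2-HEK293 cells: after compound addition with 0.1 mM Ro20-1724, cells received quinpirole (12 nM) and NKH477 (200 nM) for 30 min at room temperature; HTRF cAMP read after 1 h detection.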

[17] = G protein-coupled receptor (GPCR) small molecule agonists, calcium flux assay: HEK293 wild type cell line counter screen (AID 1920065)
Summary of the method: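 Calcium-sensitive dye, loaded 1 h at 37 C into cells cultured 18 h, reports compound-evoked calcium release as fluorescence (Ex/Em 480/540), measured over 3 min. Agonist mode; 15-point titrations, triplicate.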

[18] = p53 small molecule agonists, cell-based qHTS assay with human liver microsomes: qHTS cell viability counter screen (AID 1963579); further: nearly all actives have a fitted effect of over 45% in size
Summary of the method: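 In this multiplexed counter screen, the reporter plates were subsequently treated with CellTiter-Glo so that cell viability, reflected by luminescence, could be recorded for p53RE-bla cells dosed 16 h with compounds under microsomal activation (HLM and NADPH).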

[19] = target: Beta-2 adrenergic receptor (Homo sapiens) (UniProt P07550); experiment: Adrenergic beta2 receptor (ADRB2) small molecule agonists, cell-based qHTS assay (AID 1963593);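 further: CHO cells stably overexpressing human ADRB2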
Summary of the method: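 CHO cells stably over-expressing ADRB2 were plated overnight at 37C, then dosed with compounds plus a stimulation mix containing 100uM IBMX and 25uM Ro-20-1724 for 0.5hr at room temperature. cAMP was measured by HTRF competition, 1hr.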

[20] = target: 5-hydroxytryptamine receptor 2A (Homo sapiens) (UniProt P28223); experiment: 5-hydroxytryptamine receptor 2A (HTR2A) small molecule antagonists, cell-based qHTS assay (AID 1963586); further: nearly all actives have a fitted effect of over 45% in size; further: potency means the concentration at half of the fitted maximal effect
Summary of the method: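 Antagonist-mode intracellular calcium assay: DOI (4 nM) added after 5 min compound pre-incubation at room temperature to dye-loaded HTR2A-CHO cells. Fluorescence followed for 3 min, sampled every second.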

SMILES	Potency [1]	Potency [2]	Potency [3]	Potency [4]	Potency [5]	Potency [6]	Potency [7]	Potency [8]	Potency [9]	Potency [10]	Potency [11]	Potency [12]	Potency [13]	Potency [14]	Potency [15]	Potency [16]	Potency [17]	Potency [18]	Potency [19]	Potency [20]
CC(=O)c1ccc(-c2ccccc2)cc1	inactive	inactive	inactive	inactive	inactive	inactive	inactive	inactive	inactive	inactive	inactive	inactive	inactive	inactive	inactive	inactive				
O.O.O.O.O.O.O.O=S(=O)([O-])[O-].[Co+2]	inactive	inactive	inactive			inactive	inactive		inactive	inactive	inactive	inactive	inactive	inactive		inactive	inactive	inactive		
COc1cccc(C(=O)CCN[C@@H](C)[C@H](O)c2ccccc2)c1	inactive	inactive	inactive		inactive	inactive		inactive		inactive	inactive	inactive		inactive	inactive	15 µM (active)		inactive		
C=CCN1CC[C@]23c4c5ccc(O)c4O[C@H]2C(=O)CC[C@@]3(O)[C@H]1C5	inactive	inactive	inactive				inactive					inactive	inactive	inactive	inactive	inactive	inactive	inactive	inactive	
CC(=O)[O-].CC(=O)[O-].O.O.[Zn+2]	inactive	inactive	inactive			inactive			inactive	inactive	inactive	inactive	inactive	inactive		inactive	inactive	inactive		inactive
C#CCC1=C(C)C(OC(=O)C2C(C=C(C)C)C2(C)C)CC1=O (configuration not stated)	inactive	inactive	inactive			inactive	inactive		inactive	11.8 µM (active)	inactive			inactive	inactive			inactive		inactive
COC(=O)c1ccccc1S(=O)(=O)NC(=O)Nc1nc(C)cc(C)n1	inactive	inactive	inactive				inactive		inactive	inactive	inactive	inactive	inactive	inactive	inactive	inactive	inactive	inactive		inactive
CCOP(O)OCC	inactive	inactive	inactive				inactive		inactive	inactive	inactive	inactive	inactive	inactive	inactive	inactive	inactive	inactive	inactive	inactive
CNC(=O)Oc1cccc(C(C)C)c1	inactive	inactive	inactive			inactive			inactive		inactive	inactive	inactive	inactive	inactive	inactive	inactive	inactive		inactive
COP(=S)(OC)Oc1cc(Cl)c(I)cc1Cl	inactive	inactive	inactive			inactive	inactive		inactive	inactive	inactive	inactive	inactive	inactive	inactive	inactive	inactive		inactive	inactive
CC(=O)NNc1ccccc1	inactive	inactive	inactive			inactive	inactive		inactive	inactive	inactive	inactive	inactive		inactive	inactive	inactive	inactive		inactive
C=CC(=O)OCCCCO	inactive	inactive	inactive				inactive		inactive		inactive			inactive	inactive	inactive	inactive	inactive	inactive	inactive
CC(C)CC(N(C)C)C1(c2ccc(Cl)cc2)CCC1 (configuration not stated)	inactive	inactive	inactive			0.793 µM (active)	inactive						inactive	inactive	inactive	inactive	inactive	inactive		
CC(=O)[O-].CC(=O)[O-].CC(=O)[O-].[Cr+3]	inactive	inactive	inactive				inactive		inactive	inactive	inactive		inactive	inactive		inactive	inactive	inactive		inactive
[Cl-].[Cl-].[Cl-].[Yb+3]	inactive	inactive	inactive			inactive				inactive	inactive		inactive	inactive	inactive	inactive	inactive	inactive	inactive	inactive
CCOC(=O)C(SP(=S)(OC)OC)c1ccccc1 (configuration not stated)	inactive	inactive	inactive			inactive		inactive	inactive	inactive	inactive	inactive	inactive	inactive	inactive	inactive	inactive	inactive	inactive	inactive
CCCSP(=S)(OCC)Oc1ccc(SC)cc1 (configuration not stated)	inactive	inactive	inactive			inactive	inactive	inactive	inactive		inactive	inactive			inactive	inactive	inactive		inactive	inactive
CCCCC/C=C\C/C=C\C/C=C\C/C=C\CCCC(=O)NCC(=O)O	inactive	inactive	inactive			inactive				inactive	inactive			inactive		inactive	inactive	inactive	inactive	
O=C1CCCCC1Cl (configuration not stated)	inactive	inactive		inactive	inactive	inactive	inactive		inactive	inactive	inactive	inactive	inactive	inactive	inactive	inactive	inactive	inactive		inactive
CC(=O)[O-].CC(=O)[O-].O.O.O.[Pb+2]	inactive		inactive			inactive	inactive		inactive	inactive				inactive	inactive	inactive	inactive	inactive		
Oc1c(I)cc(I)cc1I	30.6 µM (active)	inactive		inactive							inactive		inactive	inactive	inactive	inactive		inactive		42.1 µM (active)
CCOP(=S)(OCC)OC(Cl)C(Cl)(Cl)Cl (configuration not stated)	inactive		inactive			inactive	inactive	inactive	inactive	inactive	inactive		inactive	inactive	inactive		inactive			inactive
CCCCN(N=O)C(=N)N[N+](=O)[O-]	inactive		inactive	inactive	inactive	inactive	inactive		inactive	inactive	inactive		inactive	inactive	inactive	inactive	inactive	inactive		inactive
